Laboratory results taken from paper PMC4336329 (PLoS ONE, 2015).
The whole screen tested about 310,000 compounds, of which about 2,200 (0.71%) showed an effect of 50% or more. Effects have a minus sign here. The full list was thinned out, with strong results kept by preference.

Target: human ether-à-go-go-related gene (hERG) potassium channel (human, UniProt Q12809)
Experiment: primary screen, population patch clamp on CHO cells stably expressing hERG; higher = less effect of the substance

Sequence of human ether-à-go-go-related gene (hERG) potassium channel (Q12809 whole entry, looked up): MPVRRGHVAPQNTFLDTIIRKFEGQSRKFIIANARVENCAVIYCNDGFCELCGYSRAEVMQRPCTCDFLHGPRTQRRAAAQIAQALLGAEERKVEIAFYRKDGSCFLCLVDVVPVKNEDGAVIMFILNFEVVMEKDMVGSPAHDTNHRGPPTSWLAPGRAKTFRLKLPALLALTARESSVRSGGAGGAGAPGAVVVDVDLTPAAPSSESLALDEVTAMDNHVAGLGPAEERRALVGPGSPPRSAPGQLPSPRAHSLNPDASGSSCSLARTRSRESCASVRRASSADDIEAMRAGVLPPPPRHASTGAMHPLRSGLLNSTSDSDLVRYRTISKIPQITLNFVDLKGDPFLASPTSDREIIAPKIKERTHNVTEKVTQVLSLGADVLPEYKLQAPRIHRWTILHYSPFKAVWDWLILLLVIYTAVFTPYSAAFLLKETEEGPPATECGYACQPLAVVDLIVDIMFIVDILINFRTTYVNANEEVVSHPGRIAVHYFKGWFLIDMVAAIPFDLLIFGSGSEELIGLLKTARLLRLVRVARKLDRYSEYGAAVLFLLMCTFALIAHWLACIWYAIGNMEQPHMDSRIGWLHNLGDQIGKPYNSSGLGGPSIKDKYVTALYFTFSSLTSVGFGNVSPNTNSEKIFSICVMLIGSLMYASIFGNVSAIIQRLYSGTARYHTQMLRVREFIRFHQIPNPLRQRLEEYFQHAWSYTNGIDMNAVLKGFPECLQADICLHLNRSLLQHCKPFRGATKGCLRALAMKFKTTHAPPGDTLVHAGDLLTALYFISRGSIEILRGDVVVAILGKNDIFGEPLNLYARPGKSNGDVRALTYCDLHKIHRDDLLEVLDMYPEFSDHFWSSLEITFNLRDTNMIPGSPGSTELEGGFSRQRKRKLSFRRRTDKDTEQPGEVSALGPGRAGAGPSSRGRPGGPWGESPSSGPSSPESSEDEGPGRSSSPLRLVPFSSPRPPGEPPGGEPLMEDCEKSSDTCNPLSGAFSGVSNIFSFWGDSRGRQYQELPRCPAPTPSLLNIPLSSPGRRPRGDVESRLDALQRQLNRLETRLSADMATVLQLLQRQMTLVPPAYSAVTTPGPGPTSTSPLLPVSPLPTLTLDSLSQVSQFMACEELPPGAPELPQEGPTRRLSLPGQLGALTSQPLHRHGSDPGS

SMILES | hERG current change (%, negative = inhibition) at 1uM [%]
CN(C)CCCN(C(=O)c1ccco1)c1nc2ccc(F)cc2s1.Cl | -37.4
Cc1ccccc1OCC(=O)N1CCC2(CC1)CC(=O)c1ccccc1O2 | -10.3
Cc1ccc(C(=O)N/C(=C\c2cn(C)c3ccccc23)C(=O)NCCCn2ccnc2)cc1 | 13.5
COC(=O)C(NC(=O)c1c(C)nn(C)c1Cl)c1ccccc1 (stereo not drawn) | 14.2
O=c1c2ccccc2c(/C=N/c2nnc(Cc3ccccc3)s2)c(O)n1-c1ccc(Cl)cn1 | 11.3
Cc1c(C(=O)N2CCN(C(=O)c3ccco3)CC2)sc2nc(-c3ccc(F)cc3)cn12 | -56.7
COC(=O)c1ccccc1NC(=S)NC(=O)c1ccc(C)cc1 | 9.88
COc1cc(/C=N/NC(=O)c2ccc(N(C)S(=O)(=O)c3ccccc3)cc2)cc(OC)c1OC | 10.6
COc1ccc(C2OC(=O)CC2C(=O)N2CCN(c3cc(Cl)ccc3C)CC2)cc1OC (stereo not drawn) | 7.68
CCCOc1ccc(C(O)(CCC)CCN2CCCCC2)cc1 (stereo not drawn) | -25.4
CCOC(=O)CSc1nc2c(c(=O)[nH]c(=O)n2C)n1C/C=C(/C)Cl | -7.88
CN1CCN(C(=O)c2cc3sccc3n2CC(=O)c2ccccc2)CC1 | -2.93
CCCCCCN1C=CC=C/C1=C/C=C(C#N)C#N | -26.6
Cc1nc(NCc2ccco2)c2c3c(sc2n1)CCC3 | 2.14
Cc1occc1-c1nnc(SCC(=O)NC2CCCC2)n1C | 13.5
O=c1ccc(-c2n[nH]c(=S)n2-c2ccc(F)c(Cl)c2)n[nH]1 | 14.8
O=C(NC(c1ccccc1)c1ccccn1)c1cccc([N+](=O)[O-])c1 (stereo not drawn) | 12.3
COc1ccc(N2CC(C(=O)N3CCC4(CC3)CC(=O)c3ccccc3O4)CC2=O)cc1 (stereo not drawn) | -34.8
CC1=C(C(=O)Nc2ccccc2)C(c2coc3ccccc3c2=O)C2=C(CCCC2=O)N1 (stereo not drawn) | 10.3
COC(=O)c1sccc1-n1cccc1C(=O)N1CCOCC1 | -11.6
CCCn1c(SCc2ccccn2)nc2c1c(=O)n(C)c(=O)n2C | 16.5
OC(COCc1cccs1)CN1CCN(c2ccccc2Cl)CC1 (stereo not drawn) | -50.8
CC1CC(C)CN(C(=O)c2ccc(C(=O)c3ccccc3)cc2)C1 (stereo not drawn) | -1.23
N#Cc1nc(COc2ccc(F)cc2)oc1N1CCN(Cc2ccccc2)CC1 | -51
